Results filed as inconclusive are left out. A call without a number means that no potency is given here. Values without a mark were called inactive. The source made the active and inactive calls. Calls come from the whole dose curve; as a rule, active = well fitted cell-killing curve with a large enough effect; inconclusive = small, poorly fitted or top-dose-only effect, or effect the other way; inactive = flat fitted curve, though single readings scatter.
What was measured:
Assay in all cases: Primary qHTS to identify gynecologic anti-cancer compounds using libraries of approved drugs and bioactive compounds (AID 1345084); note: nearly all actives have a fitted effect of over 55% in size
[1] = test system: C33A; conditions: Gynecologic cancer cell panel viability, ATPlite luminescence, 48 h; series mostly up to 57.5 µM
Outline: (§1)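 48 h compound exposure at 37 C, 5% CO2; five-point qHTS. ATPlite luminescence readout of cell ATP.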

[2] = test system: CASKI; conditions: Gynecologic cancer cell panel viability, ATPlite luminescence, 48 h; series mostly up to 57.5 µM
Outline: as §1

[3] = test system: Es-2; conditions: Gynecologic cancer cell panel viability, ATPlite luminescence, 48 h; series mostly up to 57.5 µM
Outline: as §1

[4] = test system: HeLa; conditions: Gynecologic cancer cell panel viability, ATPlite luminescence, 48 h; series mostly up to 57.5 µM
Outline: as §1

[5] = test system: Hek293T; conditions: Gynecologic cancer cell panel viability, ATPlite luminescence, 48 h, control line for the selectivity index; series mostly up to 57.5 µM
Outline: as §1

[6] = test system: JEG-3; conditions: Gynecologic cancer cell panel viability, ATPlite luminescence, 48 h; series mostly up to 57.5 µM
Outline: as §1

[7] = test system: OV90; conditions: Gynecologic cancer cell panel viability, ATPlite luminescence, 48 h; series mostly up to 57.5 µM
Outline: as §1

[8] = test system: PA-1; conditions: Gynecologic cancer cell panel viability, ATPlite luminescence, 48 h; series mostly up to 57.5 µM
Outline: as §1

[9] = test system: SKOV3; conditions: Gynecologic cancer cell panel viability, ATPlite luminescence, 48 h; series mostly up to 57.5 µM
Outline: as §1

[10] = test system: Tov-21-G; conditions: Gynecologic cancer cell panel viability, ATPlite luminescence, 48 h; series mostly up to 57.5 µM
Outline: as §1

[11] = test system: Tov112D; conditions: Gynecologic cancer cell panel viability, ATPlite luminescence, 48 h; series mostly up to 57.5 µM
Outline: as §1

[12] = test system: CAOV3; conditions: Gynecologic cancer cell panel viability, ATPlite luminescence, 48 h; series mostly up to 57.5 µM
Outline: as §1
Potency is the fitted concentration of half-maximal effect.

SMILES: COc1ccc(NC(=O)c2ccc(C(=N)N(C)C)cc2)c(C(=O)Nc2ccc(Cl)cn2)c1
- Potency [1]: inactive
- Potency [2]: inactive
- Potency [3]: inactive
- Potency [4]: inactive
- Potency [5]: inactive
- Potency [6]: inactive
- Potency [7]: inactive
- Potency [8]: inactive
- Potency [9]: inactive
- Potency [10]: inactive
- Potency [11]: inactive

SMILES: COc1c2c(c(C)c3c1C(=O)OC3)O[C@@]1(C)C[C@@H](OC(C)=O)[C@]34O[C@](OC)(CC[C@]3(C)[C@H]1C2)OC4(C)C
- Potency [1]: inactive
- Potency [2]: inactive
- Potency [3]: inactive
- Potency [4]: inactive
- Potency [5]: inactive
- Potency [6]: inactive
- Potency [7]: inactive
- Potency [8]: inactive
- Potency [9]: inactive
- Potency [10]: inactive
- Potency [11]: inactive

SMILES: O=c1[nH]c2cccc(N3CCN(Cc4ccc(-c5ccccc5)cc4)CC3)c2o1
- Potency [1]: inactive
- Potency [2]: inactive
- Potency [3]: inactive
- Potency [4]: inactive
- Potency [5]: inactive
- Potency [6]: inactive
- Potency [7]: inactive
- Potency [8]: inactive
- Potency [9]: inactive
- Potency [10]: inactive
- Potency [11]: inactive

SMILES: CC[C@@H](Nc1c(Nc2cccc(C(=O)N(C)C)c2O)c(=O)c1=O)c1cc(C(C)C)co1
- Potency [1]: inactive
- Potency [2]: inactive
- Potency [3]: inactive
- Potency [4]: inactive
- Potency [5]: inactive
- Potency [6]: inactive
- Potency [7]: inactive
- Potency [8]: inactive
- Potency [9]: inactive
- Potency [10]: inactive
- Potency [11]: inactive

SMILES: O=C(Nc1nc2cc(C(F)(F)F)cc(NC3CC3)n2n1)c1cccnc1
- Potency [1]: inactive
- Potency [12]: inactive
- Potency [4]: 12.6 µM (active)
- Potency [6]: 10 µM (active)
- Potency [7]: inactive
- Potency [8]: 7.08 µM (active)
- Potency [11]: 7.94 µM (active)

SMILES: COc1cc2c(c(OC)c1CC=C(C)C)C[C@H](c1ccc(O)c(CC=C(C)C)c1O)CO2
- Potency [1]: inactive
- Potency [2]: inactive
- Potency [3]: inactive
- Potency [4]: inactive
- Potency [5]: inactive
- Potency [6]: inactive
- Potency [7]: inactive
- Potency [8]: inactive
- Potency [9]: inactive
- Potency [10]: inactive
- Potency [11]: inactive

SMILES: Cc1[nH]c(/C=C2\C(=O)Nc3cc(-c4ccccc4)ccc32)c(C)c1CCC(=O)O
- Potency [1]: inactive
- Potency [12]: inactive
- Potency [6]: inactive
- Potency [7]: inactive
- Potency [11]: inactive

SMILES: CC(=O)O[C@@]12CO[C@@H]1C[C@H](O)[C@@]1(C)C(=O)[C@H](O)C3=C(C)[C@@H](OC(=O)[C@H](O)[C@@H](NC(=O)OC(C)(C)C)c4ccccc4)C[C@@](O)([C@@H](OC(=O)c4ccccc4)C12)C3(C)C (stereo partly specified)
- Potency [1]: inactive
- Potency [12]: inactive
- Potency [6]: inactive
- Potency [7]: inactive
- Potency [11]: inactive

SMILES: CC1OC(OC2C(O)COC(O[C@@H]3[C@@H](O)[C@@H](O)[C@H](OC4C(OC(=O)[C@]56CCC(C)(C)CC5C5=CCC7[C@@]8(C)C[C@H](O)[C@H](OC9OC(CO)C(O)C(O)C9O)[C@@](C)(CO)C8[C@H](O)C[C@@]7(C)[C@]5(C)CC6)OCC(O)C4O)O[C@H]3C)C2O)C(O)C(O)C1O (stereo partly specified)
- activity change, negative = cytotoxicity [1]: -9.28% [at 6.55 µM]
- activity change, negative = cytotoxicity [2]: 20% [at 6.55 µM]
- activity change, negative = cytotoxicity [3]: -27.5% [at 6.55 µM]
- activity change, negative = cytotoxicity [4]: -4.81% [at 6.55 µM]
- activity change, negative = cytotoxicity [5]: -17.3% [at 6.55 µM]
- activity change, negative = cytotoxicity [6]: -13.2% [at 6.55 µM]
- activity change, negative = cytotoxicity [7]: 13.1% [at 6.55 µM]
- activity change, negative = cytotoxicity [8]: 0.113% [at 6.55 µM]
- activity change, negative = cytotoxicity [9]: -8.72% [at 6.55 µM]
- activity change, negative = cytotoxicity [10]: -21.3% [at 6.55 µM]
- activity change, negative = cytotoxicity [11]: -9.06% [at 6.55 µM]

SMILES: CN(C)C(=O)NC1(c2ccccc2)CCN(CCC[C@]2(c3ccc(Cl)c(Cl)c3)CCCN(C(=O)c3ccccc3)C2)CC1
- Potency [1]: inactive
- Potency [12]: 20 µM (active)
- Potency [4]: inactive
- Potency [6]: inactive
- Potency [11]: inactive

SMILES: C/C1=C\[C@@H](C)C[C@@H](C)[C@@H](Cc2cnco2)OC(=O)/C(C)=C/[C@@H](C)C[C@@H](C)[C@@H](Cc2cnco2)OC1=O
- Potency [1]: inactive
- Potency [12]: inactive
- Potency [4]: inactive
- Potency [6]: inactive
- Potency [7]: inactive
- Potency [8]: inactive
- Potency [10]: inactive

SMILES: C=C[C@]1(C)C[C@H](O)[C@H]2C(=C)C(=O)O[C@@H]2[C@H]1C(=C)CO
- Potency [1]: inactive
- Potency [2]: inactive
- Potency [3]: inactive
- Potency [4]: inactive
- Potency [5]: inactive
- Potency [6]: inactive
- Potency [7]: inactive
- Potency [8]: inactive
- Potency [9]: inactive
- Potency [10]: inactive
- Potency [11]: inactive

SMILES: COc1ccc(-c2ccccc2)cc1NS(=O)(=O)c1cc(Cl)cc(Cl)c1O
- Potency [1]: inactive
- Potency [12]: inactive
- Potency [9]: inactive

SMILES: COC(=O)C[C@H]1[C@]2(C)C3=C(C)[C@H](c4ccoc4)C[C@H]3O[C@@H]2[C@H](O)C2[C@](C)(C(=O)OC)C=CC(=O)[C@@]21C (stereo partly specified)
- Potency [1]: inactive
- Potency [2]: inactive
- Potency [3]: inactive
- Potency [4]: inactive
- Potency [5]: inactive
- Potency [6]: inactive
- Potency [7]: inactive
- Potency [8]: inactive
- Potency [9]: inactive
- Potency [10]: inactive
- Potency [11]: inactive

SMILES: CC(=O)N[C@H]1[C@H](O[C@H]2CC[C@@]3(C)C(CC[C@]4(C)C3CC=C3C5CC(C)(C)CC[C@]5(C(=O)O)C(O)C[C@]34C)C2(C)C)O[C@H](CO[C@@H]2O[C@H](C)[C@H](O)[C@H](O)[C@H]2O[C@@H]2OC[C@@H](O)[C@H](O)[C@H]2O)[C@@H](O)[C@@H]1O (stereo partly specified)
- activity change, negative = cytotoxicity [1]: 3.31% [at 11.6 µM]
- activity change, negative = cytotoxicity [2]: 25.2% [at 11.6 µM]
- activity change, negative = cytotoxicity [3]: 3.97% [at 11.6 µM]
- activity change, negative = cytotoxicity [4]: 4.55% [at 11.6 µM]
- activity change, negative = cytotoxicity [5]: -2.18% [at 11.6 µM]
- activity change, negative = cytotoxicity [6]: -18.9% [at 11.6 µM]
- activity change, negative = cytotoxicity [7]: 7.05% [at 11.6 µM]
- activity change, negative = cytotoxicity [8]: 4.44% [at 11.6 µM]
- activity change, negative = cytotoxicity [9]: -11.9% [at 11.6 µM]
- activity change, negative = cytotoxicity [10]: -0.865% [at 11.6 µM]
- activity change, negative = cytotoxicity [11]: -1.59% [at 11.6 µM]

Source: PubChem BioAssay (NCATS)
